This is a sample that favours compounds with a hit; in the whole collection about 18% have one here.
HepG2 viability: qHTS for Inhibitors of TGF-b: Cytotox Counterscreen; Potency, µM (titrated, usually from 46.1 µM), without a hit: at the highest dose activity change, negative = cytotoxicity, most hits filed as cytotoxic; 0.76% of 410,000 active; HepG2 CAGA-GFP viability, ATP luminescence, 18 h; also: potency is read from the fitted curve at half-maximal effect
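CellTiter-Glo luminescence gave cytotoxicity after 18 hours at 37 degrees C. The cells were HepG2 CAGA-GFP in 1% FBS DMEM, stimulated with 500 pg/mL TGF-beta after compound addition. %Activity was normalised to no-cell wells (complete cell-killing) and DMSO (no toxicity), and curves were fitted and classified.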
IL-1B inflam inh: qHTS for Inhibitors of Inflammasome Signaling: IL-1-beta AlphaLISA Primary Screen. THP-1 LPS/ATP IL-1B secretion, AlphaLISA, 16 h; hits give low values. activity change, % at 57.5 µM. 4.7% of 360,000 active. AID 743279, 2014; in the data active = activity change below about -50%; inconclusive = mostly about -30% to -49%; also: % is scaled to controls: 0 for no effect and ±100 for the full control effect
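THP-1 cells pretreated 1 hr with compounds (up to 57.5 uM final), then stimulated with LPS (250 ng/mL final) plus ATP (1.25 mM final); secreted IL-1B measured by AlphaLISA after 16 hr, decreased signal indicating inhibition.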
TDP1 block: qHTS Assay for Inhibitors of Tyrosyl-DNA Phosphodiesterase (TDP1). AID 485290, 2010. Tyrosyl-DNA phosphodiesterase 1 (Homo sapiens), Q9NUW8. recombinant TDP1, AlphaScreen DNA substrate cleavage. 0.28% of 350,000 active. Potency, µM (highest dose often 130 µM), without a hit: at the highest dose activity change, negative = inhibition, most hits filed as inhibitors; also: potency is read from the fitted curve at half-maximal effect; % is scaled to controls: 0 for no effect and ±100 for the full control effect; nearly all actives have a fitted effect of over 40% in size
Target sequence (Q9NUW8 whole entry, looked up): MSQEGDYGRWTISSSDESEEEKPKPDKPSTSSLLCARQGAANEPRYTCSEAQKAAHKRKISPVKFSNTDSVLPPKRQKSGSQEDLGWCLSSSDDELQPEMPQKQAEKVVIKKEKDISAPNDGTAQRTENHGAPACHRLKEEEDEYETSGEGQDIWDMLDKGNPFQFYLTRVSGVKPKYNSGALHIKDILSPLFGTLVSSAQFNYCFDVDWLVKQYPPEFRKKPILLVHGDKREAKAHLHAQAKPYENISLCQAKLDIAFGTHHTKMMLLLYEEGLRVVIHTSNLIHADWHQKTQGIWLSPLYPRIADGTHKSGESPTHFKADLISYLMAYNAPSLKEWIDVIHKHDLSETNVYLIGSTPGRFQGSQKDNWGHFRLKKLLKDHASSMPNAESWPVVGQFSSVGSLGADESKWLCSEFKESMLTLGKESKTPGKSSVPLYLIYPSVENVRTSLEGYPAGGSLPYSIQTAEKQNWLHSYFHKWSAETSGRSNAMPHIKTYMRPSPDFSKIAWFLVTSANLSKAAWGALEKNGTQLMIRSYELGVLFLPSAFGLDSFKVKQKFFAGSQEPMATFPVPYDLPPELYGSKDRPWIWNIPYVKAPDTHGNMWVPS
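Compounds were preincubated with Tdp1 (1 nM final) for 15 min at room temperature before substrate (15 nM final) started a 5 min reaction; beads (10 ug/ml final) were then added for 10 min before AlphaScreen detection.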
TDP1 cell noCPT: qHTS for Inhibitors of human tyrosyl-DNA phosphodiesterase 1 (TDP1): qHTS in cells in absence of CPT. DT40 Tdp1-/- hTDP1 cells, no CPT, ATP luminescence, 48 h. AID 686978, 2013. Potency, µM (series often up to 46.2 µM), without a hit: at the top dose activity change, negative = growth inhibition, most hits filed as inhibitors. 15% of 420,000 active; also: potency is read from the fitted curve at half-maximal effect; % is scaled to controls: 0 for no effect and ±100 for the full control effect; nearly all actives have a fitted effect of over 55% in size
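Chicken DT40 Tdp1-/- cells stably complemented with human TDP1 were seeded at 400 cells/well with DMSO in place of 20 nM camptothecin. After compound pinning, cells grew at least 48 hr at 37 °C; viability read by CellTiter-Glo luminescence.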
TDP1 cell CPT: qHTS for Inhibitors of human tyrosyl-DNA phosphodiesterase 1 (TDP1): qHTS in cells in presence of CPT; chicken DT40 Tdp1-/-;hTDP1 cells + 20 nM CPT, ATP luminescence, 48 h; 12% of 420,000 active; Potency, µM (top dose mostly 46.2 µM), for the others: at the highest dose activity change, negative = growth inhibition, hits mostly inhibitors; AID 686979, 2013; also: potency is read from the fitted curve at half-maximal effect; % is scaled to controls: 0 for no effect and ±100 for the full control effect; nearly all actives have a fitted effect of over 55% in size
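Chicken DT40 Tdp1-/- cells complemented with human TDP1, 400 cells/well, exposed to compounds plus 20 nM camptothecin for at least 48 h at 37 C; viability read as ATP content by CellTiter-Glo luminescence.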
TGFb SMAD3 inh: qHTS for Inhibitors of TGF-b. HepG2 CAGA-GFP TGF-b/SMAD3 reporter, GFP fluorescence, 18 h; TGF-beta stimulated, 500 pg/mL final. Potency, µM (series often up to 46.1 µM), inactives show top-dose activity, negative = inhibition, usual class: inhibitors. 1.2% of 410,000 active. AID 588855, 2011; also: potency is read from the fitted curve at half-maximal effect; % is scaled to controls: 0 for no effect and ±100 for the full control effect; nearly all actives have a fitted effect of over 65% in size
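Read-out: total well GFP (ex488/em500-530) summed from mean per-cell fluorescence. Cells: HEPG2 CAGA-GFP, 1% FBS DMEM, 18 h at 37 degrees C with 500 pg/mL final TGF-beta. Unstimulated wells served as the full-inhibition control; stimulated DMSO wells = 0%.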
An asterisk follows results filed as active. Unless noted, calls follow the shape of the dose curve; as a rule, active = well fitted curve in the direction sought with a large enough effect; inconclusive = small, poorly fitted or top-dose-only effect, or another doubt; inactive = no such curve, though single readings can be large; an effect the other way counts as inactive or inconclusive.

For Nc1ccc2cccc(O)c2c1 the results were HepG2 viability -20.6%, IL-1B inflam inh 20.3, TDP1 cell noCPT 13µM*, TDP1 cell CPT inconclusive and TGFb SMAD3 inh inconclusive.
`CC(C)c1ccc(/C=N/NC(=O)c2nnn(-c3nonc3N)c2CSC2=NCCS2)cc1` gave HepG2 viability 2.1%, IL-1B inflam inh -86.9*, TDP1 block 5.6%, TDP1 cell noCPT 20.6µM*, TDP1 cell CPT inconclusive and TGFb SMAD3 inh -13.6%.
For CCCCNC(=O)CC1Nc2cc(C)c(C)cc2NC1=O (configuration not stated) the results were HepG2 viability -1.2%, TDP1 cell noCPT 5.17µM*, TDP1 cell CPT 4.61µM* and TGFb SMAD3 inh -11.3%.
`Cc1ccc2oc(-c3cccc(NC(=O)c4ccc(N5CCC(C)CC5)c([N+](=O)[O-])c4)c3)nc2c1` gave HepG2 viability -44.1%, TDP1 block 0.6%, TDP1 cell noCPT 7.31µM*, TDP1 cell CPT 18.4µM* and TGFb SMAD3 inh -27.3%.
For Cc1ccc(C(=O)/C=C/NNC(=O)c2ccccc2O)cc1 the results were HepG2 viability -62.6%, IL-1B inflam inh 90.2, TDP1 cell noCPT inconclusive, TDP1 cell CPT 16.4µM* and TGFb SMAD3 inh inconclusive.
`Cc1ccc(O)c(C2=NOC(O)(C(F)(F)F)C2)c1` (configuration not stated) gave HepG2 viability 14.5%, IL-1B inflam inh 11.1, TDP1 block 5.1%, TDP1 cell noCPT -10.3%, TDP1 cell CPT -6.5% and TGFb SMAD3 inh -4.3%.
`CC(CSC(=O)c1ccccc1)C(=O)N1c2ccccc2CC1C(=O)O` (configuration not stated) gave HepG2 viability -31.3%, IL-1B inflam inh 29.9, TDP1 cell noCPT -16.3%, TDP1 cell CPT -14.4% and TGFb SMAD3 inh -4.2%.
Screening O=C(O)c1cc(N2N=C(C(F)(F)F)/C(=C/C=C/c3ccco3)C2=O)ccc1Cl returned HepG2 viability -2.5%, IL-1B inflam inh 16.5, TDP1 block -3.0%, TDP1 cell noCPT 18.4µM*, TDP1 cell CPT inconclusive and TGFb SMAD3 inh 14.8%.
For CCc1ccccc1NC(=O)CSc1ncccc1C(=O)O the results were HepG2 viability -4.2%, TDP1 block 5.2%, TDP1 cell noCPT -10.2%, TDP1 cell CPT -14.4% and TGFb SMAD3 inh 0.5%.
`COc1ccc(Cl)cc1C(=O)Nn1c(C)nc2ccccc2c1=O` gave HepG2 viability 2.7%, IL-1B inflam inh 0.0, TDP1 block 1.0%, TDP1 cell noCPT inconclusive, TDP1 cell CPT inconclusive and TGFb SMAD3 inh -27.5%.
CN1CCc2c(sc3c2C(=O)NC(c2ccccc2)N3)C1 (configuration not stated) was read as HepG2 viability -15.0%, IL-1B inflam inh -5.9, TDP1 block 2.5%, TDP1 cell noCPT 23.1µM*, TDP1 cell CPT inconclusive and TGFb SMAD3 inh 4.1%.
`Cc1ccc(NC(=S)Nc2ccc(C(C)C)cc2)cc1S(=O)(=O)N1CCCCCC1` gave HepG2 viability -51.1%, IL-1B inflam inh -88.9*, TDP1 block 0.6%, TDP1 cell noCPT 16.4µM*, TDP1 cell CPT 23.1µM* and TGFb SMAD3 inh inconclusive.
`O=[N+]([O-])c1ccc(/C=N/Nc2cc(Cl)nc(-c3ccccc3)n2)cc1` gave HepG2 viability 0.3%, IL-1B inflam inh -0.9, TDP1 block 1.9%, TDP1 cell noCPT inconclusive, TDP1 cell CPT inconclusive and TGFb SMAD3 inh 6.3%.
O=C(C1=C[C@H](c2ccc(Br)cc2)C[C@H](OCCCCO)O1)N1CCN(Cc2ccccc2)CC1 was read as HepG2 viability -20.4%, IL-1B inflam inh 0.0, TDP1 block 3.8%, TDP1 cell noCPT inconclusive, TDP1 cell CPT 23.1µM* and TGFb SMAD3 inh inconclusive.
COc1ccc(OC)c(/C=N/NC(=O)c2[nH]nc3c2CCc2ccccc2-3)c1 was read as HepG2 viability -9.4%, IL-1B inflam inh -7.7, TDP1 block 2.3%, TDP1 cell noCPT -19.9%, TDP1 cell CPT -26.4% and TGFb SMAD3 inh -11.9%.
`CCn1c(O)c(N=NC(=O)c2cccs2)c2ccccc21` gave HepG2 viability -5.4%, IL-1B inflam inh 29.2, TDP1 block 10.0%, TDP1 cell noCPT 14.6µM*, TDP1 cell CPT 23.1µM* and TGFb SMAD3 inh -0.6%.
`COc1cc(Cl)c(C)cc1NC(=O)CN(C)C1CCS(=O)(=O)C1` (configuration not stated) gave HepG2 viability -3.2%, IL-1B inflam inh 18.7, TDP1 block 0.2%, TDP1 cell noCPT -25.8%, TDP1 cell CPT -3.6% and TGFb SMAD3 inh -4.1%.
Screening COc1ccc(C(=O)C2CCCN(C(=O)c3ccc4cc[nH]c4c3)C2)c(C)c1 (configuration not stated) returned HepG2 viability -55.7%, IL-1B inflam inh 18.2, TDP1 block 0.0%, TDP1 cell noCPT inconclusive, TDP1 cell CPT 16.4µM* and TGFb SMAD3 inh inconclusive.
For O=C(Nc1ccccc1Cl)c1ccc(-c2ccccn2)s1 the results were HepG2 viability -11.3%, IL-1B inflam inh -17.2, TDP1 block 0.0%, TDP1 cell noCPT -3.9%, TDP1 cell CPT 0.2% and TGFb SMAD3 inh 20.2%.
Screening O=C(Nc1nc2ccccc2[nH]1)c1cc(F)cc(F)c1 returned HepG2 viability -16.6%, IL-1B inflam inh 16.4, TDP1 block -1.1%, TDP1 cell noCPT inconclusive, TDP1 cell CPT -22.5% and TGFb SMAD3 inh -27.6%.
CCCn1c(O)c(N=NC(=O)c2ccco2)c2ccccc21 was read as HepG2 viability -19.3%, IL-1B inflam inh -8.3, TDP1 block 2.7%, TDP1 cell noCPT 11.6µM*, TDP1 cell CPT 13µM* and TGFb SMAD3 inh -5.3%.
`COc1ccc(N2C(=O)C(CC(=O)Nc3ccc(F)cc3)N(CCC3=CCCCC3)C2=O)cc1` (configuration not stated) gave HepG2 viability -28.4%, TDP1 block 3.8%, TDP1 cell noCPT 16.4µM*, TDP1 cell CPT inconclusive and TGFb SMAD3 inh -26.9%.
N#CC1(NC(=O)COC(=O)/C=C/c2ccc3ccccc3n2)CCCCC1 was read as HepG2 viability -15.2%, IL-1B inflam inh -28.0, TDP1 block -3.5%, TDP1 cell noCPT -20.0%, TDP1 cell CPT -21.3% and TGFb SMAD3 inh -11.1%.

Compound activity (PubChem)
